Pf growth 48h: Primary qHTS for delayed death inhibitors of the malarial parasite plastid, 48 hour incubation | P. falciparum luciferase growth in erythrocytes, 48 h | Potency, µM (top dose mostly 28.7 µM), actives largely listed as inhibitors | actives 5.9% (n = 310,000) | AID 504832, 2011
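Compounds are pin-transferred into medium, infected erythrocytes (2% hematocrit, 0.1% parasitemia final) are added, and plates sit one parasite generation at 37 C in 5% CO2. Detection reagent is then added and luminescence measured.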
Pf growth 96h: Primary qHTS for delayed death inhibitors of the malarial parasite plastid, 96 hour incubation | actives 6.9% (n = 320,000) | P. falciparum luciferase reporter growth, 96 h | Potency, µM (series often up to 28.7 µM), actives largely listed as inhibitors
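Erythrocytes infected with luciferase-expressing P. falciparum were dispensed at 2% hematocrit and 0.05% parasitemia (final), then incubated with compounds 96 hours at 37 C in 5% CO2. Luminescence after detection reagent addition reported growth.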
Shiga toxin inh: A qHTS for Small Molecule Inhibitors of Shiga Toxin; Vero cells, Shiga toxin protein synthesis inhibition reporter; inhibition, % at 38.7 µM; actives 9.2% (n = 290,000); AID 2315, 2010; in the data active = inhibition mostly above about 28%, no sharp cut-off; inactive = mostly below about 43%
SARS PLpro yeast: qHTS of Yeast-based Assay for SARS-CoV PLP | S. cerevisiae expressing SARS-CoV PLpro, growth rescue | Potency, µM (doses to about 32.9 µM), most hits filed as activators | actives 0.19% (n = 330,000) | AID 485353, 2010; calls by dose curve; also: nearly all actives have a fitted effect of over 55% in size
AMA1-RON2 inh: qHTS for Inhibitors of AMA1-RON; Towards Development of Antimalarial Drug Lead: Primary Screen; actives 0.2% (n = 360,000); AID 720542, 2013; AlphaScreen AMA1-biotinylated RON2 peptide binding; Potency, µM (top dose mostly 58.2 µM), hits mostly inhibitors; Plasmodium falciparum AMA1 (3D7) - RON2 peptide interaction; also: nearly all actives have a fitted effect of over 45% in size
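AMA1 (3D7) with his tag at 25 nM final met compounds first, then biotinylated RON2 peptide at 25 nM; detection used donor plus acceptor beads, 10 µg/mL apiece, read by AlphaScreen after 30 min at room temperature.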
Cycloheximide cs: Cycloheximide Counterscreen for Small Molecule Inhibitors of Shiga Toxin; cell reporter, cycloheximide protein synthesis inhibition counterscreen; actives 12% (n = 300,000); AID 2314, 2010; max response, %; in the data active = max response mostly above about 13%, no sharp cut-off; inactive = mostly below about 14%; also: read at 38.3 µM for the half of the compounds with a filed dose
Large screens that a line does not name were inactive. In the library only some 19% were active in any assay of this set; here they are far more common. Unless noted, calls follow the shape of the dose curve; as a rule, active = well fitted curve in the direction sought with a large enough effect; inconclusive = small, poorly fitted or top-dose-only effect, or another doubt; inactive = no such curve, though single readings can be large; an effect the other way counts as inactive or inconclusive.

COC(=O)CCCC1=CC2=CC(=O)C(C)(OC(=O)c3cccs3)C(=O)C2=CN1C1CCCC1 (stereo not drawn)	Pf growth 48h inconclusive, Pf growth 96h inconclusive
C(=C\c1nnc(-c2cccs2)o1)/c1ccccc1	Shiga toxin inh 71, Cycloheximide cs 63
CC(=O)N1CCN(S(=O)(=O)c2cccc(C(=O)NNC(=O)c3ccc(Br)cc3)c2)CC1	none (no result: Pf growth 48h, Pf growth 96h, Shiga toxin inh, SARS PLpro yeast, Cycloheximide cs)
COCc1ccc([C@@H]2C[C@H]3CN(Cc4ccccc4C)C(=O)[C@]34CCCN24)o1	Pf growth 96h inconclusive, Shiga toxin inh 32, Cycloheximide cs 21
CCN(C)c1ccc(/C=N\n2nnnc2N)cc1	Pf growth 96h 2.6µM, Shiga toxin inh 65, SARS PLpro yeast inconclusive, Cycloheximide cs 29
Cc1ccc(-c2cc(C(=O)O)c3cc(Br)ccc3n2)o1	none
O=C(NC(=S)NCCCN1CCOCC1)c1ccc(Br)cc1	Cycloheximide cs 21
Cc1ccc(CSCCNS(=O)(=O)c2ccccc2)cc1	Pf growth 96h 1.47µM
CCOC(=O)c1sc2nc3c(SCCC#N)cc(C(=O)c4cc(F)ccc4O)cn3c(=O)c2c1C	Pf growth 48h 0.83µM, Pf growth 96h 0.83µM
COc1ccc(CNC(=O)CSc2nc(-c3ccccc3)cc(-c3cccs3)c2C#N)cc1	Pf growth 96h 6.6µM (no result: Pf growth 48h)
COc1ccc2c(c1)C(c1ccc(C)cc1)CC(=O)O2 (stereo not drawn)	none (no result: Pf growth 48h, Pf growth 96h, SARS PLpro yeast, AMA1-RON2 inh)
NC(=O)C(=O)N/N=C/c1c2ccccc2cc2ccccc12	Pf growth 96h inconclusive
COc1ccc(C(=O)Nc2cccc(OC(=O)c3ccc(C)c(C)c3)c2)cc1	Shiga toxin inh 43, Cycloheximide cs 24
CNC(C)C#Cc1ccc2sc3cccc(OC)c3c(=O)c2c1 (stereo not drawn)	Pf growth 48h inconclusive, Pf growth 96h inconclusive, Shiga toxin inh 19.5, Cycloheximide cs 12.1
CC(C)OP(=O)(OC(C)C)C(O)c1ccc2c(c1)OCO2 (stereo not drawn)	none
Cc1cc(C)c(C(=O)c2ccccc2C(=O)O)c(C)c1	none (no result: Pf growth 48h, Pf growth 96h, Shiga toxin inh, SARS PLpro yeast, Cycloheximide cs)
CC(=O)Nc1sc(N/N=C/c2ccc(C)cc2)nc1-c1ccc(C)cc1	Pf growth 48h inconclusive, Pf growth 96h inconclusive, Shiga toxin inh 71.4, Cycloheximide cs 52.3
CCOc1ccc(N(CC(=O)Nc2nccs2)S(=O)(=O)c2c(C)[nH]c(=O)[nH]c2=O)cc1	Pf growth 96h inconclusive
COc1ccc(CCNC(=O)COC(=O)c2cc3ccccc3oc2=O)cc1OC	none (no result: Pf growth 48h, Pf growth 96h, Shiga toxin inh, Cycloheximide cs)
CCOc1ccc2nc(NC(=O)CSc3nnnn3C3CCCCC3)sc2c1	Pf growth 96h 4.1µM, Shiga toxin inh 50, Cycloheximide cs 30
O=P(CCCO)(Cc1ccccc1)Cc1ccccc1	none
O=C(c1nn(-c2ccccc2)c(=O)c2ccccc12)N1CCN(c2ncccn2)CC1	none
O=C(NCCc1csc(-c2cccnc2)n1)c1cccc(Cl)c1	none
O=S(=O)(Nc1ccc(-c2nc3cccnc3s2)cc1)c1cccs1	Cycloheximide cs 28.1
Cc1occc1-c1nnc(SCC(=O)NC2CCC(C)CC2)o1 (stereo not drawn)	none (no result: Shiga toxin inh, Cycloheximide cs)
CCCCCCCCN1C(=O)[C@H](CC(=O)NCc2cccs2)C[C@@]2(C(=O)OC)CC(C)(C)CC=C12	none (no result: Pf growth 48h, Pf growth 96h, Shiga toxin inh, SARS PLpro yeast, Cycloheximide cs)
O=C1NC(=O)C(CCc2ccncc2)(Cc2cccc(Cl)c2Cl)C(=O)N1c1ccc(Br)cc1 (stereo not drawn)	Pf growth 48h inconclusive, Pf growth 96h 5.2µM
COc1ccc(C2=NN(C(=O)c3ccccc3)C(c3ccc(OC)c(OC)c3)C2)c(O)c1 (stereo not drawn)	Pf growth 48h 10µM, Pf growth 96h 10µM
O=C(NCc1ccco1)c1cc(-c2ccncc2)nc2ccccc12	Pf growth 48h 2.08µM, Pf growth 96h inconclusive
CC(C)Oc1cccc(C(=O)NC2=NCCS2)c1	Pf growth 96h inconclusive, Shiga toxin inh 108, Cycloheximide cs 55
C/C(=N\Nc1ccc([N+](=O)[O-])cc1)c1ccc(-n2nncc2C)cc1	none
O=C(C#Cc1ccccc1)NCc1ccccc1F	Shiga toxin inh 67, Cycloheximide cs 21
CCCCNS(=O)(=O)c1ccc(NC(=O)C(Sc2ccccc2)c2ccccc2)cc1 (stereo not drawn)	Pf growth 48h 10.4µM, Pf growth 96h inconclusive
CC(C)(C)C(=O)/C=C/Nc1ccccc1O	Pf growth 48h inconclusive (no result: Pf growth 96h)
CCN(CC)C(=O)c1cc(-c2ccc(Br)cc2)on1	Pf growth 96h inconclusive, Shiga toxin inh 90, Cycloheximide cs 47
COCCNc1nc2sc3c(c2c(=O)n1Cc1ccco1)CCCCC3	Shiga toxin inh 30, Cycloheximide cs 28
COc1cc(OC)cc(C(=O)N2CCN(c3ccc(N4CCOCC4)nn3)CC2)c1	Pf growth 48h inconclusive, Pf growth 96h inconclusive (no result: Shiga toxin inh, Cycloheximide cs)
NC1=NC2C(N=C(Br)N2[C@@H]2O[C@H]3COP(=O)(O)O[C@@H]3[C@@H]2O)C(=O)N1 (stereo partly drawn)	none (no result: Pf growth 48h, Pf growth 96h, SARS PLpro yeast, AMA1-RON2 inh)
COc1ccc(NC(=O)N2CCN(C(=O)Nc3ccc(OC)cc3)CC2)cc1	none
O=Cc1cccn1-c1ncc(Br)cn1	none
Cc1c(C(=O)N(Cc2cccc(Br)c2)C2CCS(=O)(=O)C2)oc2ccccc12 (stereo not drawn)	Pf growth 48h inconclusive, Pf growth 96h 13µM, SARS PLpro yeast inconclusive
C/C(=N\NC(=O)COc1ccc([N+](=O)[O-])cc1)c1ccco1	none (no result: Shiga toxin inh, Cycloheximide cs)
CCCNC(=O)C1(C)CCN(C(=O)c2c(Cl)cccc2Cl)C1 (stereo not drawn)	none (no result: Pf growth 48h, Pf growth 96h, Shiga toxin inh, SARS PLpro yeast, Cycloheximide cs)
O=S(=O)(c1cccc(Br)c1)N1CCN(C(=S)NCC2CCCO2)CC1 (stereo not drawn)	Pf growth 48h inconclusive, Pf growth 96h inconclusive (no result: Shiga toxin inh, Cycloheximide cs)
Cc1ccc(N(CC(=O)NCc2ccco2)C(=O)CCC(=O)Nc2ccccn2)c(C)c1	Shiga toxin inh 34.4
Cc1nc(NCCc2ccc(S(N)(=O)=O)cc2)c2c(C)c(C)sc2n1	Pf growth 48h inconclusive (no result: Pf growth 96h)
Nc1nc(-c2ccccc2)c(N=Nc2cccnc2)s1	none
O=C(c1ccc(N2CCC3(CC2)OCCO3)c([N+](=O)[O-])c1)N1CCOCC1	Shiga toxin inh 69, Cycloheximide cs 21
COC(=O)c1ccc(CO/N=C/c2cccc([N+](=O)[O-])c2)cc1	none

Screens deposited in PubChem BioAssay by National Center for Advancing Translational Sciences (NCATS).
